Measurements as given in PubChem BioAssay (Tox21).
Records with an inconclusive call do not appear. Calls of active or inactive are those of the source. Unless noted, calls follow the shape of the dose curve; as a rule, active = well fitted curve in the direction sought with a large enough effect in the repeat runs; inconclusive = weak or mixed curves; inactive = no such curve, though single readings can be large; an effect the other way counts as inactive or inconclusive.

How the values were obtained:
[1] = qHTS assay for small molecules that induce genotoxicity in human embryonic kidney cells expressing luciferase-tagged ATAD5 (AID 651632); also: nearly all actives have a fitted effect of over 15% in size; also: potency is read from the fitted curve at half-maximal effect
How it was run: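 HEK293T cells carrying luciferase-tagged ATAD5 were given compound or DMSO vehicle and incubated 16 hr at 37C, 5% CO2. Luciferase activity was read after 30 min at room temperature with Amplite; a rise signals genotoxic stress.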

[2] = qHTS assay for small molecule agonists of the p53 signaling pathway - cell viability (AID 651633; calls by dose curve;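 also: p53RE-bla HCT reporter cells with a stable beta-lactamase p53 reporter; nearly all actives have a fitted effect of over 30% in size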)
How it was run: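 p53RE-bla cells were treated with compound for 16 hours at 37 C. Cytotoxicity was then measured as CellTiter-Glo luminescence after 30 min at room temperature.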

[3] = qHTS assay for small molecule disruptors of the mitochondrial membrane potential - cell viability (AID 720634; calls by dose curve; also: nearly all actives have a fitted effect of over 20% in size; also: potency is read from the fitted curve at half-maximal effect)
How it was run: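 HepG2 cells, 2,000 per well, attached overnight, then treated 1 hr at 37 C, 5% CO2. Viability read as ATP by CellTiter-Glo luminescence after 30 min at room temperature. Read in the same wells as the m-MPI membrane-potential dye assay.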

[4] = qHTS assay to test for compound auto fluorescence at 590 nm (red) in HepG2 cells (AID 720674)
How it was run: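 Seeding: 2,000 HepG2 cells/well, MEM/10% FBS, overnight 37 C. Dosing: compound vs DMSO. Incubation: 1 hr, 37 C, 5% CO2. Read: fluorescence 540 ex/590 em, Rose Bengal sodium as red reference.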

[5] = qHTS assay to test for compound auto fluorescence at 535 nm (green) in HepG2 cells (AID 720675)
[6] = qHTS assay to test for compound auto fluorescence at 460 nm (blue) in HEK293 cells (AID 720678)
How it was run: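 Intrinsic compound fluorescence is recorded in live HEK293 cultures after overnight incubation at 37C, 5% CO2, using excitation 405 nm and emission 460 nm. Values are referenced to triamterene.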

[7] = qHTS assay to test for compound auto fluorescence at 590 nm (red) in HEK293 cells (AID 720679)
How it was run: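 Red autofluorescence, HEK293 cells: 2,000 cells/well; attach 4-5 hr 37C; add 23 nL cpd or DMSO; incubate o/n 37C 5% CO2; read Ex540/Em590; Rose Bengal sodium reference.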

[8] = qHTS assay to test for compound auto fluorescence at 460 nm (blue) in HEK293 cell free culture (AID 720681)
How it was run: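 Compounds were added to cell-free DMEM with 10% FBS and fluorescence read directly. The blue channel used 405 nm excitation and 460 nm emission, with triamterene as the reference fluorophore.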

[9] = qHTS assay to test for compound auto fluorescence at 535 nm (green) in HEK293 cell free culture (AID 720682)
How it was run: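 Measurement is a direct plate read of green fluorescence (485 nm in, 535 nm out) after compound addition to serum-supplemented DMEM lacking cells, with fluorescein used to express intensities.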

[10] = qHTS assay to test for compound auto fluorescence at 590 nm (red) in HEK293 cell free culture (AID 720683)
How it was run: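 Cell-free wells of DMEM with 10% FBS received compound, and intrinsic fluorescence was read at excitation/emission 540/590 nm. Values expressed as equivalence to Rose Bengal sodium.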

[11] = qHTS assay to test for compound auto fluorescence at 590 nm (red) in HepG2 cell free culture (AID 720684)
How it was run: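 Compounds are added to culture medium (MEM, 10% FBS) lacking cells, then fluorescence is read at excitation 540 nm, emission 590 nm, with Rose Bengal sodium as the equivalency standard.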

[12] = qHTS assay to test for compound auto fluorescence at 460 nm (blue) in HepG2 cell free culture (AID 720685)
How it was run: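 Compound (23 nL) or DMSO pinned into cell-free MEM with 10% FBS; blue fluorescence read at 405/460 nm excitation/emission, expressed as auto-fluorescence equivalency to triamterene.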

[13] = qHTS assay to test for compound auto fluorescence at 535 nm (green) in HepG2 cell free culture (AID 720686)
[14] = qHTS assay to test for compound auto fluorescence at 460 nm (blue) in HepG2 cells (AID 720687)
How it was run: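 HepG2 cells in MEM with 10% FBS, attached overnight at 37 C, were exposed to compound or DMSO for 1 hr at 37 C, 5% CO2. Blue fluorescence was read at 405/460 nm, with triamterene as reference fluorophore.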

[15] = target: Glucocorticoid receptor (Homo sapiens) (UniProt P04150); experiment: qHTS assay to identify small molecule agonists of the glucocorticoid receptor (GR) signaling pathway (AID 720691; active = well fitted activation curve with a large enough effect in the signal ratio in the repeat runs, not every such curve was filed as active; the % refers to the signal ratio); conditions: GR-bla HeLa, beta-lactamase reporter ratio, 18 h; activation: at 62.4 µM (top of the series)
How it was run: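 GR-bla HeLa cells carrying a GRE-driven beta-lactamase reporter, exposed to compounds for 18 h at 37 C. Reporter activation read as fluorescence after 2 h with LiveBLAzer B/G FRET substrate at room temperature.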

[16] = target: Glucocorticoid receptor (Homo sapiens) (UniProt P04150); experiment: qHTS assay to identify small molecule antagonists of the glucocorticoid receptor (GR) signaling pathway (AID 720692; active = well fitted inhibition curve with a large enough effect in the signal ratio in the repeat runs, not every such curve was filed as active; the % refers to the signal ratio; also: potency is read from the fitted curve at half-maximal effect)
How it was run: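 GR-bla HeLa cells carrying a GRE-driven beta-lactamase reporter received compound after 4 h plating, then dexamethasone (5 nM final). After 18 h at 37C, the FRET substrate was loaded for 2 h at room temperature and fluorescence read.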

[17] = qHTS assay for small molecule disruptors of the mitochondrial membrane potential (AID 720635); also: potency is read from the fitted curve at half-maximal effect
How it was run: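 HepG2 cells exposed to compound 1 hr at 37C, then Mito-MPS dye 30 min. Ratio read of aggregate (540/590 nm) versus monomer (490/535 nm) fluorescence.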

[18] = qHTS assay to test for compound auto fluorescence at 535 nm (green) in HEK293 cells (AID 720680)
[19] = qHTS assay for small molecules that induce genotoxicity in human embryonic kidney cells expressing luciferase-tagged ATAD5 - cell viability (AID 651634; calls by dose curve; also: nearly all actives have a fitted effect of over 25% in size; also: potency is read from the fitted curve at half-maximal effect)
How it was run: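 HEK293T cells carrying luciferase-tagged ATAD5, 2,000 cells/well, exposed to compound for 15.5 hr at 37C. Viability read as live-cell protease activity by CellTiter-Fluor fluorescence after 30 min at 37C.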
% is scaled to controls: 0 for no effect and ±100 for the full control effect.

Glucocorticoid receptor (Homo sapiens), sequence (P04150 whole entry, looked up): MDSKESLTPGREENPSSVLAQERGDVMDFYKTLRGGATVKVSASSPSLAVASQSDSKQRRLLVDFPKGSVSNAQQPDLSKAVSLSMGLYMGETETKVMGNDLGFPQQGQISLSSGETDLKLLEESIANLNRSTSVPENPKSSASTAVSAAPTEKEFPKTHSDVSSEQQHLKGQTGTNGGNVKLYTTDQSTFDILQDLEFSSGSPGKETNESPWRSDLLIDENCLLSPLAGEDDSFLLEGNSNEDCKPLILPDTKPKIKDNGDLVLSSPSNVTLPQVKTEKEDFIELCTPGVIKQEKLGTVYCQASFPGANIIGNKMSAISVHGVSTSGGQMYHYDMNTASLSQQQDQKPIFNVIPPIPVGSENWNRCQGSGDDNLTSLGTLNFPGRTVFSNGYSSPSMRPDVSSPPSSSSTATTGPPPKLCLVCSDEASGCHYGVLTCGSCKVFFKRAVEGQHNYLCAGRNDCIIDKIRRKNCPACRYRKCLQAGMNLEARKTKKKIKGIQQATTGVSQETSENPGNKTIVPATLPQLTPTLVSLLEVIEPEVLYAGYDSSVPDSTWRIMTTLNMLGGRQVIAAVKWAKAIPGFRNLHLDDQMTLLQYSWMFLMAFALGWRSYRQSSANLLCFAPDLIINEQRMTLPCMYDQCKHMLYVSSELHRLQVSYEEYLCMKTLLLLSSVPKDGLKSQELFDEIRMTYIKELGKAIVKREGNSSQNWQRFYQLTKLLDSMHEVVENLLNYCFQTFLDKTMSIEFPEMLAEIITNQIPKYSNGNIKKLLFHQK

CCOP(=O)(OCC)Oc1nc(Cl)c(Cl)cc1Cl
inactive: Potency [1] | Potency [2] | Potency [3] | outcome [4] | Potency [5] | Potency [6] | outcome [7] | Potency [8] | outcome [9] | outcome [10] | outcome [11] | Potency [12] | Potency [13] | Potency [14] | Potency [15]
active: Potency [16] 27.4 µM

CSC(C)(C)/C=N/O
inactive: Potency [1] | Potency [3] | Potency [17] | outcome [4] | Potency [5] | Potency [6] | outcome [18] | Potency [8] | outcome [9] | outcome [10] | outcome [11] | Potency [12] | Potency [13] | Potency [14] | Potency [15] | Potency [16]

CCNc1nc(NC(C)C(C)C)nc(SC)n1 (stereo not given)
inactive: Potency [1] | Potency [19] | Potency [3] | outcome [4] | Potency [5] | Potency [6] | outcome [7] | outcome [18] | Potency [8] | outcome [9] | outcome [10] | outcome [11] | Potency [12] | Potency [13] | Potency [14] | Potency [15] | Potency [16]
active: Potency [17] 7.7 µM

CCc1cccc(C)c1N(C(=O)CCl)[C@@H](C)COC
inactive: Potency [1] | Potency [19] | outcome [4] | Potency [5] | Potency [6] | outcome [7] | outcome [18] | Potency [8] | outcome [9] | outcome [10] | outcome [11] | Potency [12] | Potency [13] | Potency [14]

CNC(=O)CSP(=O)(OC)OC
inactive: Potency [1] | Potency [19] | Potency [3] | outcome [4] | Potency [5] | Potency [6] | outcome [18] | Potency [8] | outcome [9] | outcome [10] | outcome [11] | Potency [12] | Potency [13] | Potency [14] | Potency [15] | Potency [16]

CC(C)C(Nc1ccc(C(F)(F)F)cc1Cl)C(=O)OC(C#N)c1cccc(Oc2ccccc2)c1 (stereo not given)
inactive: Potency [1] | Potency [2] | Potency [3] | outcome [4] | Potency [5] | Potency [6] | outcome [7] | outcome [18] | Potency [8] | outcome [10] | outcome [11] | Potency [13] | Potency [14]

CCC(C)c1cccc(C(C)CC)c1O (stereo not given)
active: Potency [17] 13.7 µM
inactive: Potency [1] | Potency [3] | outcome [4] | Potency [5] | Potency [6] | outcome [18] | Potency [8] | outcome [9] | outcome [10] | outcome [11] | Potency [12] | Potency [13] | Potency [14]

C#CCC1=C(C)C(OC(=O)C2C(C=C(C)C)C2(C)C)CC1=O (stereo not given)
inactive: Potency [1] | Potency [19] | outcome [4] | Potency [5] | Potency [6] | outcome [7] | outcome [18] | Potency [8] | outcome [9] | outcome [10] | outcome [11] | Potency [12] | Potency [13] | Potency [14]
active: Potency [17] 60.7 µM

Nc1ccc(N=Nc2ccccc2)cc1
active: Potency [1] 13.7 µM | Potency [16] 54.9 µM
inactive: Potency [2] | outcome [4] | Potency [5] | Potency [6] | outcome [7] | outcome [18] | Potency [8] | outcome [9] | outcome [10] | outcome [11] | Potency [12] | Potency [14] | Potency [15]

S=C=Nc1ccccc1
active: Potency [17] 28.2 µM
inactive: Potency [1] | Potency [19] | Potency [3] | outcome [4] | Potency [5] | Potency [6] | outcome [7] | outcome [18] | Potency [8] | outcome [9] | outcome [10] | outcome [11] | Potency [12] | Potency [13] | Potency [14] | Potency [15] | Potency [16]

CCNS(=O)(=O)C(F)(F)C(F)(F)C(F)(F)C(F)(F)C(F)(F)C(F)(F)C(F)(F)C(F)(F)F
active: Potency [3] 5.22 µM
inactive: Potency [1] | Potency [2] | Potency [5] | Potency [6] | Potency [8] | outcome [9] | outcome [10] | outcome [11] | Potency [13] | Potency [14]

CCC[CH2][Sn]([CH2]CCC)([CH2]CCC)[O][Sn]([CH2]CCC)([CH2]CCC)[CH2]CCC
active: Potency [19] 377 nM | Potency [3] 1.68 µM | Potency [17] 0.0752 µM
inactive: activation [1] -11.2% [at 8.08 µM] | fluorescence, relative to Rose Bengal [4] -0.33% [at 3.72 µM] | fluorescence, % of fluorescein control [5] -0.0029% [at 3.72 µM] | fluorescence, % of triamterene [6] -0.1% [at 3.72 µM] | fluorescence, % of fluorescent control [7] -0.182% [at 3.72 µM] | fluorescence, % of fluorescein [18] 0.0128% [at 3.72 µM] | fluorescence, % of fluorescent control [8] -0.0236% [at 3.72 µM] | activity change [9] 0.0175% [at 3.72 µM] | fluorescence, % of fluorescent control [10] 0.113% [at 3.72 µM] | fluorescence, % of Rose Bengal [11] 0.0071% [at 3.72 µM] | fluorescence, % of fluorescent control [12] -0.0005% [at 3.72 µM] | fluorescence, % of fluorescein control [13] -0.0002% [at 3.72 µM] | fluorescence, % of fluorescent control [14] 0.0007% [at 3.72 µM]

CCC1(CC)C(=O)N=C(O)NC1=O
inactive: Potency [1] | Potency [2] | Potency [3] | outcome [4] | Potency [5] | Potency [6] | outcome [7] | outcome [18] | Potency [8] | outcome [9] | outcome [11] | Potency [12] | Potency [13] | Potency [14] | Potency [15] | Potency [16]

O=C(Nc1ccc(F)cc1F)c1cccnc1Oc1cccc(C(F)(F)F)c1
inactive: Potency [1] | Potency [19] | Potency [3] | outcome [4] | Potency [5] | Potency [6] | outcome [7] | Potency [8] | outcome [9] | outcome [10] | outcome [11] | Potency [12] | Potency [13] | Potency [14] | Potency [15] | Potency [16]
active: Potency [17] 23.8 µM

CC(C)=CC1C(C(=O)OC(C#N)c2cccc(Oc3ccccc3)c2)C1(C)C (stereo not given)
inactive: Potency [1] | Potency [19] | Potency [3] | outcome [4] | Potency [5] | Potency [6] | outcome [7] | outcome [18] | Potency [8] | outcome [10] | outcome [11] | Potency [12] | Potency [13] | Potency [14] | Potency [15]
